Screens deposited in PubChem BioAssay by National Center for Advancing Translational Sciences (NCATS).
D1 antag: antagonists of human D1 dopamine receptor; actives 3.2% (n = 360,000); HEK293 TREx D1 cells, calcium flux, dopamine EC80; active compounds read low; P21728; activity change, negative = inhibition, % at 10 µM; AID 504652; in the data active = activity change below about -30%; note: % is set by controls: 0 for no effect and ±100 for the full control effect
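Tetracycline-induced HEK293 T-REx cells with force-coupled D1 receptor were loaded with a no-wash calcium dye. Compound was added after a 10 s baseline and read kinetically for 180 s; EC80 dopamine was then added and calcium flux followed another 180 s.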
DRD3 agonist: activates the human D3 dopamine receptor. P35462. D3R DiscoveRx beta-arrestin cells, luminescence, 90 min. max activation, %. actives 0.58% (n = 410,000). AID 652048; in the data active = max activation above about 30%; note: 0% is about no effect
Target sequence (P35462 whole entry, looked up): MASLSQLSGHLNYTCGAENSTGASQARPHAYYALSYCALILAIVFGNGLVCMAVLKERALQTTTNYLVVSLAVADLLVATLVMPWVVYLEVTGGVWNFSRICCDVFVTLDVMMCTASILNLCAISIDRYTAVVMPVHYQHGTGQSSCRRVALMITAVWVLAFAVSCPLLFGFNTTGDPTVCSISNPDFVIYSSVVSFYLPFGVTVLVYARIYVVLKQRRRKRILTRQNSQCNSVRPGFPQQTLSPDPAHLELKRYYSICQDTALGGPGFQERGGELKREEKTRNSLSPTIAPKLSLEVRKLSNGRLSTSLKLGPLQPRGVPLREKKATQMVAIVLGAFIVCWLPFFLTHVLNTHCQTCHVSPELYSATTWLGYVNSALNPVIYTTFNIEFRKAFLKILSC
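Cells at 1500/well, incubated overnight, then treated with pinned compounds (dopamine as control) for 90 min at 37 degrees C. DiscoveRx reagent added for 30 - 60 minutes at room temperature; luminescence read.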
D1 ag: human D1 receptor agonism; P21728; HEK293 T-REx D1 cells, calcium flux, agonist mode; activation, % at 2 µM; actives 1% (n = 360,000); AID 504660; in the data active = activation above about 30%; note: 0% is about no effect
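Tetracycline-induced HEK293 TREx D1 cells, force-coupled to calcium signalling, were dye-loaded with a no-wash calcium kit. Compound was pin-added after a 10 s baseline. Fluorescence was read kinetically at 1 cycle/s for 180 s, with calcium rises flagged as agonism.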
DRD3 antagonist: D3 dopamine receptor (human) antagonism. D3R cells, DiscoveRx beta-arrestin luminescence, antagonist mode; active compounds read low. max response, negative = inhibition, %. AID 652054. actives 2.5% (n = 360,000). P35462; in the data active = max response below about -50%; inconclusive = no clear call, values can overlap the other calls; note: % is set by controls: 0 for no effect and ±100 for the full control effect
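Cells plated overnight at 1500 cells/well, then exposed to library compounds with dopamine controls for 90 minutes at 37 degrees C. DiscoveRx reagent added for 30–60 minutes at room temperature; luminescence read, quantitative HTS format.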
D1 potentiator: human D1 dopamine receptor positive modulation; P21728; HEK293 TREx D1 cells, calcium flux, dopamine EC20 potentiation; potentiation, % at 10 µM; actives 0.036% (n = 360,000); in the data active = potentiation above about 30%; note: 0% is about no effect
Starred values were filed as active, the others as inactive; ! = repeats disagree. Rows were chosen to be rich in hits. Some 6.1% of all compounds tested hit in one or more screens of this group.

CC(=O)C1CCN(Cc2ccccc2)CC1 was read as D1 antag 6, DRD3 agonist -5, D1 ag 5, DRD3 antagonist 13 and D1 potentiator -5.
COc1ccc(NC(=S)NC2CC3CCCC(C2)N3C2CC2)cc1 (centres undefined) was read as D1 antag -38*, DRD3 agonist 2, D1 ag 3, DRD3 antagonist 13 and D1 potentiator -8.
For CCc1cccc(NC(=O)c2cc3c(=O)n(Cc4ccccc4)ccc3nc2C)c1 the results were D1 antag -16, DRD3 agonist -3, D1 ag 2 and D1 potentiator -5.
`Cc1c(C(C)C)c(=O)n(-c2ccc(S(=O)(=O)NC3CCCCC3)cc2)n1C` gave D1 antag -52*, DRD3 agonist 1, D1 ag 4, DRD3 antagonist -11 and D1 potentiator -4.
For Cc1cc(C(=O)NN=C2CCCCC2)c2ccccc2n1 the results were D1 antag -89*, DRD3 agonist -20, D1 ag 1, DRD3 antagonist -1 and D1 potentiator -6.
Screening Fc1ccc(C2CCNCC2COc2ccc3c(c2)OCO3)cc1 (centres undefined) returned D1 antag 7, DRD3 agonist 0, D1 ag 38*, DRD3 antagonist -10 and D1 potentiator -5.
`Cc1ccc2c(c1)/C(=C/c1ccc(F)cc1)C(=O)N2` gave D1 antag -7, DRD3 agonist -6, D1 ag 3, DRD3 antagonist -21 and D1 potentiator -6.
Screening COCCCNC(=O)C1CCN(c2cc(C)nc3c(-c4ccc(Cl)cc4)c(C)nn23)CC1 returned D1 antag -28, DRD3 agonist 5, D1 ag 1 and D1 potentiator -3.
Cc1ccc(N2CCN(C(=O)c3cn(C)c4ccc(S(=O)(=O)N5CCCC5)cc4c3=O)CC2C)cc1 (centres undefined) was read as D1 antag -82*, DRD3 agonist -2, D1 ag 0 and D1 potentiator 3.
For CN1CCCN(Cc2ccccc2C(F)(F)F)CC1 the results were D1 antag -21, DRD3 agonist -6, D1 ag 4, DRD3 antagonist -84* and D1 potentiator -3.
Screening COc1ccc(C(C)=O)cc1CSc1nnnn1-c1ccc(O)cc1 returned D1 antag -35*, DRD3 agonist 7, D1 ag 3, DRD3 antagonist 7 and D1 potentiator -7.
Screening CCOC(=O)c1ccccc1NC(=O)CSc1nnnn1C1CCCCC1 returned D1 antag 13, DRD3 agonist -30, D1 ag 10, DRD3 antagonist -77* and D1 potentiator 14.
For O=C(COC(=O)CCC(=O)c1ccc(F)cc1)Nc1ccccc1 the results were D1 antag 7, DRD3 agonist 17, D1 ag 0, DRD3 antagonist -7 and D1 potentiator -1.
For O=C(C=NNc1ccccc1)c1ccccc1 the results were DRD3 agonist -2 and DRD3 antagonist -16.
Screening CCOC(=O)N1CCN(C2=C(NS(=O)(=O)c3ccc(C)cc3)C(=O)c3ccccc3C2=O)CC1 returned D1 antag -11, DRD3 agonist -5, D1 ag 3, DRD3 antagonist inconclusive and D1 potentiator 1.
CC1=CC(C)(C)Nc2ccc(OS(=O)(=O)c3ccc(C)cc3)cc21 was read as D1 antag 4, DRD3 agonist 0, D1 ag 9, DRD3 antagonist 17 and D1 potentiator 3.
Cc1c(C2=CCN(S(=O)(=O)c3ccc(CC(C)C)cc3)CC2)c2ccccc2n1CC(=O)N1CCCC1 was read as D1 antag 24, DRD3 agonist -23, D1 ag 38* and D1 potentiator -1.
`COc1ccc2cc(C(N)=O)c(=Nc3ccccc3)oc2c1` gave D1 antag 1, DRD3 agonist -7, D1 ag 1, DRD3 antagonist 1 and D1 potentiator -2.
For C=CCn1c(SCC(=O)N2CCN(C(=O)c3ccco3)CC2)nc2sc(CC)cc2c1=O the results were D1 antag -32*, DRD3 agonist -4, D1 ag -1, DRD3 antagonist -4 and D1 potentiator -1.
CCS(=O)(=O)c1ccc(-c2csc(-c3ccc(Cl)cc3)n2)c(Cl)c1Cl was read as D1 antag -33*, DRD3 agonist 10, D1 ag 2, DRD3 antagonist -20 and D1 potentiator -5.
`O=C(NCc1cccs1)c1ccc(Cn2c(SCc3cccc(F)c3)nc3cccnc32)cc1` gave D1 antag 6, DRD3 agonist -16, D1 ag 3 and D1 potentiator -2.
Screening COc1ccc(NC(=O)c2[nH]ncc2[N+](=O)[O-])cc1 returned D1 antag -13, DRD3 agonist -2, D1 ag 3, DRD3 antagonist -6 and D1 potentiator 0.
For CN1CC(=O)Nc2cc(C(=O)O)ccc21 the results were D1 antag -31*, DRD3 agonist 2, D1 ag -1 and D1 potentiator -2.
`CCCCNc1c(-c2ccc(SC(C)CC)c(OC)c2)nc2ccc(C)cn12` (centres undefined) gave D1 antag -24, DRD3 agonist 55*, D1 ag 3, DRD3 antagonist 66 and D1 potentiator -4.
For CCOC(=O)NC(NC(=S)Nc1ccc(OC)cc1)C(Cl)(Cl)Cl (centres undefined) the results were D1 antag -34*, DRD3 agonist -2, D1 ag 2, DRD3 antagonist -6 and D1 potentiator -10.
Cc1ccc(C(=O)c2cc([N+](=O)[O-])ccc2N2CC(C)OC(C)C2)cc1 (centres undefined) was read as D1 antag 5, DRD3 agonist -7, D1 ag 2, DRD3 antagonist inconclusive and D1 potentiator 3.
Screening COc1cccc(NC(=O)N2CCN(S(C)(=O)=O)CC2)c1 returned D1 antag 2, DRD3 agonist 5, D1 ag 3, DRD3 antagonist 3 and D1 potentiator 4.
For CC(=O)Nc1ccc(CC(=O)O)cc1 the results were D1 antag -4, DRD3 agonist 7, D1 ag 47*, DRD3 antagonist 46 and D1 potentiator 0.
Cc1ccc(S(=O)(=O)NC(=O)NCCCN2CCOCC2)cc1 was read as D1 antag -56*, DRD3 agonist -8, D1 ag 2, DRD3 antagonist -18 and D1 potentiator -10.
Screening COc1ccc(NC(=O)CC2CCCC2)cc1OC returned D1 antag -46*, DRD3 agonist 5, D1 ag 3, DRD3 antagonist 4 and D1 potentiator -5.
For COc1ccc2oc(C(=O)OCC(=O)NC3CCCC3)c(C)c2c1 the results were D1 antag -37*, DRD3 agonist 2, D1 ag 3, DRD3 antagonist 0 and D1 potentiator -3.
